Rows were chosen to be rich in hits. Some 1.1% of all compounds tested hit in one or more screens of this group.
AmpC inh no detg = inhibitors of E. coli AmpC beta-lactamase without detergent. AmpC nitrocefin hydrolysis, absorbance 480 nm, 0.0001% Triton. AID 485341. P00811. actives 0.52% (n = 330,000). Potency, µM (titrated, usually from 57.1 µM), for the others: at the highest dose activity change, negative = inhibition, actives largely listed as inhibitors;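 also: plate controls were no compound for no effect and no enzyme for full effect; nearly all actives have a fitted effect of over 20% in size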
Target sequence (P00811 whole entry, looked up): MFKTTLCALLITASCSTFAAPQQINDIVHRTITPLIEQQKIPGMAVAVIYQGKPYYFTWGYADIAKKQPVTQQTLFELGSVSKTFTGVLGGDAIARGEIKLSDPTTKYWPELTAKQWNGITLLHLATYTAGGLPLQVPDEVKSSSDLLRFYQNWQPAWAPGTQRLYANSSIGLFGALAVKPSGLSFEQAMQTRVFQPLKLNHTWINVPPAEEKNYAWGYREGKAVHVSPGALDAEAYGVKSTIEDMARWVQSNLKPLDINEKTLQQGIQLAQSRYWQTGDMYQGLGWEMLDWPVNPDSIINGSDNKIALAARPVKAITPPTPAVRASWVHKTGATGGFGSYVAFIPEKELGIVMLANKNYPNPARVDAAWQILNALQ
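AmpC (5.3 nM in the dispensed reagent) in 20 mM phosphate pH 7.0 with 0.01% (detergent screen) or 0.0001% Triton X-100 was preincubated with compounds for 15 min at room temperature. Nitrocefin was then added from an 800 uM solution, and hydrolysis was followed at 480 nm.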
VACV Venus inh = inhibitors of vaccinia virus (Venus reporter). Vaccinia virus Venus reporter expression, fluorescence. Potency, µM (highest dose often 36.5 µM), inactives show at the top dose activity change, negative = inhibition, actives largely listed as inhibitors. actives 0.46% (n = 330,000). AID 720580; calls by dose curve; tested in A549 cells; also: nearly all actives have a fitted effect of over 30% in size
AmpC inh detg = blocks E. coli AmpC beta-lactamase in detergent assay | AmpC hydrolysis of nitrocefin, absorbance 480 nm, 0.01% Triton | Potency, µM (highest dose often 114 µM), for inactives: at the top dose activity change, negative = inhibition, usual class: inhibitors | actives 0.041% (n = 370,000);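 also: 0% = no-compound wells and -100% = no-enzyme wells; nearly all actives have a fitted effect of over 25% in size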
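20 mM phosphate pH 7.0 + 0.01% (detergent screen) or 0.0001% Triton X-100; 5.3 nM AmpC reagent; cpd preinc 15 min RT; nitrocefin (800 uM stock) to start; A480 q20 s × 4 min; Activity was normalised to no-enzyme and no-compound control wells.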
Vaccinia mCherry = vaccinia inhibition (mCherry reporter) | Potency, µM (titrated, usually from 36.5 µM), without a hit: at the top dose activity change, negative = inhibition, most hits filed as inhibitors | Vaccinia virus mCherry reporter infection, fluorescence | actives 0.63% (n = 310,000); calls by dose curve; tested in A549 cells; also: nearly all actives have a fitted effect of over 35% in size
An asterisk follows results filed as active; i = inactive; u = inconclusive; x = not tested or not shown; ! = not active in a repeat. Unless noted, calls follow the shape of the dose curve; as a rule, active = well fitted curve in the direction sought with a large enough effect; inconclusive = small, poorly fitted or top-dose-only effect, or another doubt; inactive = no such curve, though single readings can be large; an effect the other way counts as inactive or inconclusive. Unless noted, % is scaled to controls: 0 for no effect and ±100 for the full control effect; potency is read from the fitted curve at half-maximal effect.

SMILES | AmpC inh no detg | VACV Venus inh | AmpC inh detg | Vaccinia mCherry
CC(Nc1nc(-c2ccc(F)cc2)cs1)c1nc2cc(Cl)c(Cl)cc2n1CCCO (stereo unspecified) | x | u | x | 10µM*
COC(=O)/C=C/c1ccc2c(c1)S(=O)(=O)N(C1CCCC1)[C@H]2CC(=O)OC | x | -12% | x | i
O=c1ccc2c(o1)/C(=C/C=C(Cl)Cl)CCC2 | -6% | u | 10% | 10µM*
Cc1nc([N+](=O)[O-])c(Br)n1CC(=O)c1ccc2ccccc2c1 | 16% | 1.6µM* | 2% | 1.1µM*
COC(=O)c1c(NC(=O)c2ccc(OC(C)C)cc2)sc2c1CC(C)(C)NC2(C)C | -3% | 18µM* | 1% | u
Cc1cc2nccc(/C=C/c3ccc(N(C)C)cc3)c2cc1C | x | 1% | x | i
COc1ccc(C(=O)c2coc3ccc(O)c(CN4CCCCC4)c23)cc1 | 40µM* | -16% | 3% | i
CC1=C([N+](=O)[O-])C(c2ccccc2)C2=C(N1)c1ccccc1C2=O (stereo unspecified) | -42% | u | 4% | 13µM*
CCOc1ccc(NS(=O)(=O)c2ccc(C(=O)NNC(=O)c3ccccc3O)cc2)cc1 | -58% | u | -8% | 7.1µM*
CC(=O)Nc1cc(O)c2nonc2c1O | x | 3.5µM* | x | 11µM*
Cn1nc(-c2ccc(F)cc2)nc2c(=O)n(C)c(=O)nc1-2 | x | 2.8µM* | x | 0.63µM*
NC(=O)[C@@H]1CCCN1C(=O)CCN1Cc2ccccc2OC(c2ccccc2F)C1 (stereo partly specified) | x | -7% | x | -11%
COc1cc(/C=C2/CCCC(C(=O)C(F)(F)F)=C2O)ccc1O | -25% | -8% | 4% | -18%
CC1CCC2(CC1)NC(=O)N(NC(=O)CCl)C2=O (stereo unspecified) | -7% | u | 5% | 16µM*
CN1CCC(NC(=O)c2cccs2)CC1 | 8.9µM* | -4% | 2% | 4%
N=c1ccn2c(n1)O[C@H]1[C@H](O)[C@@H](CO)O[C@H]12 | -10% | x | -6% | x
CC(C)(C)OC(=O)C(Cc1ccc(OC(C)(C)C)cc1)NC(=O)CNC(=O)OCc1ccccc1 (stereo unspecified) | 106% | u | u | 11µM*
COc1cc(/C=N/NC(=O)CCN2CCCCC2)ccc1O | -20% | u | 4% | u
CN(C)c1ccc(/C=C2\C=Cc3ccccc32)cc1Cl | x | -16% | x | -15%
Cc1ccc(C(=O)CSc2nnc(-c3ccco3)o2)o1 | -16% | 10µM* | -7% | u
C[C@H](NC(=O)OCc1ccccc1)C(=O)NNC(=O)[C@H](Cc1ccccc1)NC(=O)OC(C)(C)C | 30% | -2% | 0% | i
Cc1ccc(Nc2cc(C)nn2-c2nc(C)cc(C)n2)cc1 | 128% | u | 1% | -7%
Nc1nn(S(=O)(=O)c2cccc3nsnc23)cc1-c1ccc(Br)cc1 | 20µM* | u | u | x
Cc1cc(C)n(CCCO)c(=O)c1C#N | -14% | -7% | u | -13%
Cc1cc(S(=O)(=O)Nc2cc3c(cc2N2CCOCC2)n(C)c(=O)n3C)ccc1F | x | -11% | -1% | 0%
SMILES | AmpC inh no detg | VACV Venus inh | AmpC inh detg | Vaccinia mCherry
O=C1N[C@H](Cc2ccccc2)COC(=O)[C@H](Cc2ccc(F)cc2)CC/C=C/C[C@@H]1CC(=O)N(CCO)Cc1ccccc1 | 143% | u | x | 28µM*
O=C1c2ccccc2S(=O)(=O)c2cc(C(=O)N3CCC(C(=O)N4CCCCC4)CC3)ccc21 | x | 1.4µM* | x | u
CC(C)[C@H](NC(=O)OC(C)(C)C)c1nnc(S(=O)(=O)Cc2c(F)cccc2Cl)o1 | 2.5µM* | -14% | 2µM* | i
Cc1cccc(C)c1NCc1nnc(SCC(=O)Nc2nc(-c3ccccc3)cs2)n1-c1ccccc1 | -16% | -6% | u | -13%
CCc1cccc2c(C(=O)COC(=O)c3ccc(O)cc3)c[nH]c12 | 28µM* | -21% | -11% | -21%
CN(CC(=O)NC(=O)NCc1ccccc1)Cc1cccc(Cl)c1Cl | -10% | u | -12% | 14µM*
CCn1nc(-c2cccs2)nc2c(=O)n(C)c(=O)nc1-2 | -12% | 0.79µM* | -7% | x
C=CCc1c(C)nc(-c2ccccc2)nc1Nc1ccc(O)cc1 | -47% | u | u | u
Nc1cc(Cl)c2nonc2c1[N+](=O)[O-] | -15% | 10µM* | -10% | 10µM*
Cc1ccc(C)c(NC(=O)c2cc3ccccn3n2)c1 | 4.5µM* | -1% | u | -5%
O=C(CSc1n[nH]c(-c2ccccn2)n1)Nc1ccccc1 | 12% | -24% | 4% | 7.9µM*
COc1ccc(-c2csc(NC(=O)c3ccccc3NS(=O)(=O)c3ccc(C)cc3)n2)cc1 | -23% | u | -5% | 11µM*
CCN(Cc1ccncc1)Cc1ccc2c(c1)CN(C(=O)c1ccc(C)cc1)CCO2 | x | 5% | x | -6%
O=[N+]([O-])c1c(Nc2ccccc2O)cc(Cl)c2nonc12 | 32µM* | u | -17% | -24%
COc1ccc(/C=N\NC(=O)c2cc(O)c(O)c(O)c2)cc1COc1ccc(C(=O)OCC(C)C)cc1 | 10µM* | -21% | 3% | -18%
CNC(=O)[C@@H]1C[C@@H](NCc2cccc(Oc3ccccc3)c2)CN1C(C)C | x | -10% | x | -14%
CCN(Cc1ccncc1)Cc1ccc2c(c1)CN(C(=O)c1ccccc1-n1cccn1)CCO2 | x | 0% | x | -6%
CC(C)Nc1nnc(SCC(=O)Nc2ccc3c(c2)C(=O)c2ccccc2C3=O)s1 | 10µM* | u | 2% | u
C/C(=N\NC(=O)c1cc2ccccc2cc1O)c1cccs1 | u | -25% | -7% | -20%
Cn1c(-c2ccccc2)cc(=O)cc1-c1ccccc1 | x | -6% | x | 3%
Cc1c(CN2CCOc3ccc(C(C)(O)COc4ccccc4)cc3C2)cnn1C (stereo unspecified) | x | 5% | x | -16%
O=C(CN1C(=O)S/C(=C\c2ccc(-c3cc(C(=O)O)ccc3Cl)o2)C1=O)Nc1ccc2c(c1)OCO2 | -36% | x | 79µM* | x
Cc1[nH]c(=S)c(C#N)c(-c2ccccc2)c1C(=O)Nc1ccccc1 | -53% | -5% | 2% | 1%
O=C(N/N=C/c1ccccc1C(=O)O)c1ccc(COc2cccc3cccnc23)cc1 | -31% | 0% | 1% | -2%
CCN1CCCC1CNC(=O)c1cnn(-c2nccc(-c3cc(OC)ccc3OC)n2)c1C (stereo unspecified) | x | -13% | x | i
SMILES | AmpC inh no detg | VACV Venus inh | AmpC inh detg | Vaccinia mCherry
Cc1ccccc1C1(CC(=O)N2CCCC2c2nccs2)CC(=O)N(C2CCCC2)C1=O (stereo unspecified) | x | -22% | x | i
COC(=O)[C@@H]1CCCN1Cc1ccc2c(c1)CN(Cc1cccn1-c1ccc(Cl)cn1)CCO2 | x | 1% | x | 5%
COCCCNc1ncnc2sc(C(=O)N3CCOCC3)c(C)c12 | x | -4% | x | -16%
COc1ccc(/C=N/Nc2nc(-c3ccc(C)cc3)c(NC(C)=O)s2)cc1 | -26% | -18% | -10% | 10µM*
C#CCOCCOCCOCCNc1nc(N2CCN(C(=O)CCCCCCCCCCNC(=O)[C@H](CCCCN)n3cc(C[C@@H](C)CC)nn3)CC2)nc(N2CCN(C(=O)CCCCCCCCCCNC(=O)[C@H](CCCN=C(N)N)n3cc(C[C@@H](C)CC)nn3)CC2)n1 | 271% | 8.9µM* | u | u
O=C(Oc1c(CN2CCOCC2)cc(Cl)c2cccnc12)c1ccccc1F | -5% | 10µM* | 7% | 7.9µM*
COc1ccc(-c2csc(NC3OC(=O)c4c3ccc(OC)c4OC)n2)cc1OC (stereo unspecified) | -14% | u | 2% | u

Screening data (PubChem)
